# Test results reported in PubChem BioAssay (Tox21).
# Records with an inconclusive call do not appear. Where a call stands in place of a potency, no number is given. The source made the active and inactive calls. Calls come from the whole dose curve. Bridge positions count the residues as written; N and C are the ends. Square brackets hold non-standard residues; d marks the D form. Peptide text beside a SMILES is read from it. hArg = N=C(N)NCCCC[C@H](N)C(=O)O; Mpa = O=C(O)CCS
# Experiment: cAMP Responsive Elements (CRE) small molecule agonists, cell-based qHTS assay (AID 1963590)
# Details: CRE-bla HEK293T, beta-lactamase FRET ratio, 3 h; series mostly up to 92.4 µM
# Text: U.S. Tox21 Program National Center for Advancing Translational Sciences [NCATS] Division of Preclinical Innovation [DPI] U.S. Environmental Protection Agency [EPA] National Institutes of Environmental Health Sciences [NIEHS] National Toxicology Program [NTP] U.S. Food and Drug Administration [FDA] Tox21 Assay Overview: CREB (cyclic-AMP Responsive Element Binding Protein) is a cellular transcription factor. It binds to certain DNA sequences called cAMP Responsive Elements (CRE) and regulates the transcription of the genes. […] This cell line can be used to find agonists/antagonists of the cyclic AMP signaling pathway. The activation of the report gene under culture conditions can be detected by fluorescence intensity. This cell line has been used to screen the Tox21 10K compound library to identify agonists that induce oxidative stress.
# Tox21 Assay Protocol Summary: CRE-bla Hek 293T cells were suspended in assay medium (DMEM containing 10% dialyzed FBS, 0.1 mM NEAA, 1 mM sodium pyruvate and 25 mM HEPES) and dispensed at 2,000 cells/5 uL /well into 1536-well black wall/clear bottom plates using a Multidrop Combi (ThermoFisher Scientific, Waltham, MA) dispenser. After the assay plates were incubated at 37 C/5% CO2 for 18 hrs, 23 nL of compounds dissolved in DMSO, positive controls or DMSO only was transferred to the assay plate by a pintool workstation (Kalypsys, San Diego, CA). After the plates were incubated at 37 C/5% CO2 for 3 hrs, 1 uL of LiveBLAzer B/G FRET substrate (Invitrogen, Carlsbad, CA) was added to each well using Bioraptr Flying Reagent Dispenser (FRD, Aurora Discovery, San Diego, CA). The plates were incubated at room temperature for 2 h.
row,Structure (SMILES),Potency
1,COc1cc([N+](=O)[O-])ccc1N,inactive
2,CCOC(=O)CC(=O)c1ccccc1,inactive
3,COc1cc(OC)c2ccc(=O)oc2c1,inactive
4,CCc1cccc2c(CCO)c[nH]c12,inactive
5,CN1CC(=O)N2[C@H](c3ccc4c(c3)OCO4)c3[nH]c4ccccc4c3C[C@@H]2C1=O,inactive
6,CCCCOc1ccc(CC(=O)NO)cc1,inactive
7,CCCCCCCCCCCCCCCS(=O)(=O)Oc1ccccc1,inactive
8,CCCC(=O)OC,inactive
9,CCO[Si](CCCS)(OCC)OCC,inactive
10,O/N=C/C=N/O,inactive
11,COc1cc2nc(N3CCN(C(=O)C4COc5ccccc5O4)CC3)nc(N)c2cc1OC (stereo not given),inactive
12,CS(=O)(=O)c1ccc([C@@H](O)[C@@H](CF)NC(=O)C(Cl)Cl)cc1,inactive
13,CC(O)C1CCCCC1 (stereo not given),inactive
14,Fc1ccc(C(c2ccc(F)cc2)N2CCNCC2)cc1,inactive
15,CC1CCC(CO)CC1 (stereo not given),inactive
16,CC(C)CO,inactive
17,C/C(CC(C)C)=N\O,inactive
18,CCn1nc(C)c2c1C(=O)NCC(c1ccc(O)cc1)=N2,inactive
19,NNc1nc(-c2ccc(N)cc2)cs1,inactive
20,Nc1cc(Cl)cc(S(=O)(=O)O)c1O,inactive

row,Structure (SMILES),Potency
1,CCCCCOC(=O)Nc1nc(=O)n([C@@H]2O[C@H](C)[C@@H](O)[C@H]2O)cc1F,inactive
2,CN(C)CCCO[C@@H]1[C@H]2OC(C)(C)O[C@H]2O[C@@H]1C(O)CO (stereo not given in full),inactive
3,CC(C)(N)C#N,inactive
4,CN(C)C(C)(C)CO,inactive
5,OC[C@H]1O[C@@H](n2cnc3c(=S)nc[nH]c32)[C@H](O)[C@@H]1O,inactive
6,Cc1nc2ccccc2c(=O)o1,inactive
7,CC[C@@]1(c2ccccc2)NC(=O)N(C)C1=O,inactive
8,CCOc1ccc(NC(N)=O)cc1,inactive
9,C=CCOC(=O)c1ccc(C(=O)OCC=C)c(C(=O)OCC=C)c1,inactive
10,O=C1c2c(O)ccc(O)c2C(=O)c2c(NCCNCCO)ccc(NCCNCCO)c21,inactive
11,Nc1ccn([C@@H]2O[C@H](CO)[C@@H](O)C2O)c(=O)n1 (stereo not given in full),inactive
12,O=[N+]([O-])c1nccn1CO[C@@H](CO)[C@H](O)CO,inactive
13,CCCCCCCCCCCC(=O)OCC,inactive
14,NC(=O)[C@@H]1CSSCCC(=O)N[C@@H](CCCCN=C(N)N)C(=O)NCC(=O)N[C@@H](CC(=O)O)C(=O)N[C@@H](Cc2c[nH]c3ccccc23)C(=O)N2CCC[C@H]2C(=O)N1 ([Mpa][hArg]GDWPC-NH2; disulfide 1-7),inactive
15,COC(=O)C1=C(C)NC(C)=C(C(=O)O[C@@H]2CCCN(Cc3ccccc3)C2)[C@@H]1c1cccc([N+](=O)[O-])c1,inactive
16,Brc1ccccc1-c1ccccc1,inactive
17,CC(C)(C)c1cc(CO)cc(C(C)(C)C)c1O,inactive
18,Nc1c[n+](N2CCOCC2)no1,inactive
19,CN[C@@H]1[C@@H](O)[C@@H](O[C@@H]2[C@H](O)[C@H](O[C@H]3OC(CN)=CC[C@H]3N)[C@@H](N)C[C@H]2N)OCC1(C)O (stereo not given in full),inactive
20,CNc1ccc([N+](=O)[O-])cc1,inactive
